The values that follow come from PubChem BioAssay (EPA / NIEHS).

Inconclusive results are not listed. The source made the active and inactive calls. Rule for the calls: active = hit-call score of the fitted dose curve at least 0.9, where 1 is the maximum; inconclusive = response in the unintended direction; inactive = score below 0.9.

Experiment [1] is described as follows: ACEA_ER_AUC_viability: ACEA Biosciences xCELLigence Real-Time Cell Analysis on Estrogen Receptor Agonism for Viability (AID 2283782).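 Note: hit means loss of impedance signal meaning reduced cell growth or viability.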 In short, it runs like this:
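Continuous-exposure impedance cell analysis uses T-47D cells in charcoal-stripped serum, eight 1:4 dilutions topping at 100 uM final, biological duplicate. Area under the growth curve at 80 h is fitted against DMSO baseline.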

For experiment [2], the system named is zebrafish Estrogen Receptor (ESR2A), gene 317734. As to the kind of experiment: ATG_zfER2a_XSP1: Attagene TRANS-FACTORIAL Multi-Species (XSP1) HepG2 Assay for zebrafish Estrogen Receptor (ESR2A) (AID 2283778). In a few lines: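 Gain-of-signal reporter transcription readout from GAL4-UAS units in transiently transfected HepG2 cells, 24 h exposure, 3 nM 6-alpha-fluorotestosterone co-present. Detection by RT-PCR with capillary electrophoresis fluorescence.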

The target in experiment [3] is chicken Estrogen Receptor (ESR1), ESR1 (gene 396099) (UniProt P06212). Put plainly: ATG_chERa_XSP1: Attagene TRANS-FACTORIAL Multi-Species (XSP1) HepG2 Assay for chicken Estrogen Receptor (ESR1) (AID 2283779). In a few lines: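 Gain-of-signal reporter transcription, relative to DMSO, was scored in transiently transfected HepG2 cells after a 24 h dose. Fluorescence intensity of amplified, digested reporter cDNA fragments served as the endpoint.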

Experiment [4] concerns turtle Estrogen Receptor (ESR1), gene 101933533. Put plainly: ATG_trERa_XSP1: Attagene TRANS-FACTORIAL Multi-Species (XSP1) HepG2 Assay for turtle Estrogen Receptor (ESR1) (AID 2283781). In a few lines:
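Cell-based chimeric NR-Gal4 transactivation; HepG2; 24 h dosing; mRNA reporter detected by RT-PCR and capillary electrophoresis fluorescence.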

Experiment [5] has as its system turtle Androgen Receptor (AR), gene 101947425. Put plainly: ATG_trAR_XSP1: Attagene TRANS-FACTORIAL Multi-Species (XSP1) HepG2 Assay for turtle Androgen Receptor (AR) (AID 2283786). In a few lines:
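Partial androgen stimulation is provided by 3 nM 6-alpha-fluorotestosterone in a multi-species trans-factorial panel expressing a turtle AR–GAL4 fusion in HepG2. After 24 h, reporter mRNA is measured by RT-PCR and capillary electrophoresis and fitted upward against DMSO.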

Experiment [6] addresses Estrogen receptor beta (Homo sapiens) (UniProt Q92731). As to the kind of experiment: ATG_hERb_XSP1: Attagene TRANS-FACTORIAL Multi-Species (XSP1) HepG2 Assay for human Estrogen Receptor (ESR2) (AID 2283788). In short, it runs like this: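 Multiplexed trans-activation in transfected HepG2: ERβ-Gal4 reporter transcripts after 24 h treatment, detected by RT-PCR plus capillary electrophoresis.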

A short description of experiment [7]: ATG_M_06_XSP1: Attagene TRANS-FACTORIAL Multi-Species (XSP1) HepG2 Assay for M06 Transcription Factor (Internal Marker) (AID 2283790). In a few lines:
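This background-control readout tracks M06 reporter mRNA, measured by RT-PCR and capillary electrophoresis. HepG2 cells transiently carrying the GAL4-UAS reporter panel were dosed for 24 h with 3 nM 6-alpha-fluorotestosterone added for partial AR stimulation; increases were scored relative to DMSO.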

Experiment [8] is described as follows: ATG_M_61_XSP1: Attagene TRANS-FACTORIAL Multi-Species (XSP1) HepG2 Assay for M61 Transcription Factor (Internal Marker) (AID 2283797). In short, it runs like this:
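Background-control readout: reporter transcripts measured by RT-PCR and capillary electrophoresis 24 h after dosing transiently transfected HepG2 multi-reporter cells, with 3 nM 6-alpha-fluorotestosterone present. Fitted in the positive direction relative to DMSO.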

The test system of experiment [9] is zebrafish Peroxisome Proliferator-activated Receptor gamma (PPARg), gene 557037. Put plainly: ATG_zfPPARg_XSP1: Attagene TRANS-FACTORIAL Multi-Species (XSP1) HepG2 Assay for zebrafish Peroxisome Proliferator-activated Receptor gamma (PPARg) (AID 2283801). In a few lines: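 Trans-activation readout of chimeric zebrafish PPARg–GAL4 in transiently transfected human HepG2 cells, 24 h chemical exposure (medium includes 3 nM 6-alpha-fluorotestosterone). Reporter transcripts measured by RT-PCR and capillary electrophoresis, fitted as gain over DMSO.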

Experiment [10] deals with Nuclear receptor subfamily 1 group I member 2 (Mus musculus) (UniProt O54915). Put plainly: ATG_mPXR_XSP1: Attagene TRANS-FACTORIAL Multi-Species (XSP1) HepG2 Assay for mouse Pregnane X Receptor (PXR) (AID 2283803). In short, it runs like this: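 Transiently transfected HepG2 cells expressing a receptor-Gal4 chimera drive a GAL4-UAS reporter; 3 nM 6-alpha-fluorotestosterone included. Reporter mRNA read 24 h post-dose by RT-PCR and capillary electrophoresis; gain of signal relative to DMSO.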

Experiment [11] has as its target human Thyroid hormone Receptor alpha (TRa), THRA (gene 7067) (UniProt P10827). As to the kind of experiment: ATG_hTRa_XSP1: Attagene TRANS-FACTORIAL Multi-Species (XSP1) HepG2 Assay for human Thyroid hormone Receptor alpha (TRa) (AID 2283805). In short, it runs like this:
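Reporter transcripts from the human TRa-Gal4 TRANS unit quantified by RT-PCR, fluorescent labeling and capillary electrophoresis after 24 hours of chemical exposure in transfected HepG2 cells; medium contains 3 nM 6-alpha-fluorotestosterone. Positive direction fit against DMSO.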

Experiment [12] concerns the target zebrafish Thyroid Hormone Receptor alpha (TRa), thraa (gene 30670) (UniProt Q98867). Put plainly: ATG_zfTRa_XSP1: Attagene TRANS-FACTORIAL Multi-Species (XSP1) HepG2 Assay for zebrafish Thyroid Hormone Receptor alpha (TRa) (AID 2283807). In a few lines:
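Reporter transcripts driven by a chimeric zebrafish TRa–Gal4 protein were measured by RT-PCR with fluorescent labelling and capillary electrophoresis. These came from transiently transfected HepG2 cells after 24 h chemical exposure, with 3 nM 6-alpha-fluorotestosterone added; baseline was DMSO.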

In experiment [13] the target is human Thyroid hormone Receptor beta (TRb), THRB (gene 7068) (UniProt P10828). As to the kind of experiment: ATG_hTRb_XSP1: Attagene TRANS-FACTORIAL Multi-Species (XSP1) HepG2 Assay for human Thyroid hormone Receptor beta (TRb) (AID 2283808). In a few lines:
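Readout is reporter mRNA induction measured by RT-PCR, fluorescent labelling and capillary electrophoresis, fitted upward relative to DMSO. Transiently transfected human HepG2 cells expressing NR-Gal4 chimeras were dosed for 24 h, medium containing 3 nM 6-alpha-fluorotestosterone.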

Experiment [14] in a line: ATG_XTT_Cytotoxicity_XSP1: Cytotoxicity Assessment in the Attagene TRANS-FACTORIAL Multi-Species (XSP1) HepG2 Assay (AID 2283810). In short, it runs like this:
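XTT viability readout taken at 24 hours post-dosing in HepG2 liver cells co-treated with 3 nM 6-alpha-fluorotestosterone. Signal loss relative to DMSO controls reflects cytotoxicity.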

Experiment [15] has as its system turtle Estrogen Receptor (ERa), gene 101933533. As to the kind of experiment: ATG_trERa_XSP2: Attagene TRANS-FACTORIAL Multi-Species (XSP2) HepG2 Assay for turtle Estrogen Receptor (ERa) (AID 2283812).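 Note: actives raise reporter signal above DMSO so AC50 reflects agonist activity.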 In a few lines:
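Readout is reporter mRNA quantified by RT-PCR with capillary electrophoresis after 24 h compound exposure, increase relative to DMSO. Uses transiently transfected human HepG2 liver cells carrying a chimeric turtle ERa-Gal4 receptor driving GAL4-UAS reporters.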

Sequence of Nuclear receptor subfamily 1 group I member 2 (Mus musculus) (O54915 whole entry, looked up, the tested form may be a part): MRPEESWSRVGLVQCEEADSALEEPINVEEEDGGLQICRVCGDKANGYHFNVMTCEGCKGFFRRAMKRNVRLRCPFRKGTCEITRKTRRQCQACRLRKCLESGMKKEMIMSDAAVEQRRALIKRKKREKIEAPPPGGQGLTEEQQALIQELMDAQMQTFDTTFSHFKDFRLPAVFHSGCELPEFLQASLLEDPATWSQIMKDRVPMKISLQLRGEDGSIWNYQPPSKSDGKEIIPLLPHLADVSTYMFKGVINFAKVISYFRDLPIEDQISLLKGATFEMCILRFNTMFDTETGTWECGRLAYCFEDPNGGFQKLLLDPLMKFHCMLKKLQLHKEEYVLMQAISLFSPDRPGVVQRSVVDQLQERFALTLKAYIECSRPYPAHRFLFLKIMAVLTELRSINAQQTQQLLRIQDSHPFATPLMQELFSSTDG
Sequence of zebrafish Thyroid Hormone Receptor alpha (TRa), thraa (gene 30670) (Q98867 whole entry, looked up, the tested form may be a part): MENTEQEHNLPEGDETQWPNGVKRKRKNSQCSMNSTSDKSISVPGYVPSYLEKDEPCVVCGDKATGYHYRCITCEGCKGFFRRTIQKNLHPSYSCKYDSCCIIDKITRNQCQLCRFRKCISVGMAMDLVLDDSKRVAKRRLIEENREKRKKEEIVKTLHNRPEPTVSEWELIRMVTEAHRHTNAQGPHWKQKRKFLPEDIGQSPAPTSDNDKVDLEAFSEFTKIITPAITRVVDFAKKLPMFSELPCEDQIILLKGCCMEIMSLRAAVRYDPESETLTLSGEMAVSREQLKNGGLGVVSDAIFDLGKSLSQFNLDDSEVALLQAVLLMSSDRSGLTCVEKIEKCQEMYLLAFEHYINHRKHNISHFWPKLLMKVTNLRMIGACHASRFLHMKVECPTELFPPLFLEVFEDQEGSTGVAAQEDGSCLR
Sequence of Estrogen receptor beta (Homo sapiens) (Q92731 whole entry, looked up, the tested form may be a part): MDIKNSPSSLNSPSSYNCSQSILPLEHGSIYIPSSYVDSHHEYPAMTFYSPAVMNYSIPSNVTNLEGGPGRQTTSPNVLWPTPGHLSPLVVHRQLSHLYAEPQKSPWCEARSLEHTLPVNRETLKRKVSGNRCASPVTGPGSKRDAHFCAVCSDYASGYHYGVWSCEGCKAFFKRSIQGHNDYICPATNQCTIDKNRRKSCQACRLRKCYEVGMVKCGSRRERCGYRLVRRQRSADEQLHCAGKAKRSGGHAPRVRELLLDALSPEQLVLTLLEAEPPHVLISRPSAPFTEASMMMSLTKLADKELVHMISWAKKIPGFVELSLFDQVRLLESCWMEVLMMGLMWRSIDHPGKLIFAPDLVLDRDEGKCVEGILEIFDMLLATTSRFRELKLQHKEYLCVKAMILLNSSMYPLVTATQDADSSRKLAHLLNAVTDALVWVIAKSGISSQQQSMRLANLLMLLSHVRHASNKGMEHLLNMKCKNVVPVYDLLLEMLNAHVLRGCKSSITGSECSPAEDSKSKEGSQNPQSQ
Sequence of human Thyroid hormone Receptor beta (TRb), THRB (gene 7068) (P10828 whole entry, looked up, the tested form may be a part): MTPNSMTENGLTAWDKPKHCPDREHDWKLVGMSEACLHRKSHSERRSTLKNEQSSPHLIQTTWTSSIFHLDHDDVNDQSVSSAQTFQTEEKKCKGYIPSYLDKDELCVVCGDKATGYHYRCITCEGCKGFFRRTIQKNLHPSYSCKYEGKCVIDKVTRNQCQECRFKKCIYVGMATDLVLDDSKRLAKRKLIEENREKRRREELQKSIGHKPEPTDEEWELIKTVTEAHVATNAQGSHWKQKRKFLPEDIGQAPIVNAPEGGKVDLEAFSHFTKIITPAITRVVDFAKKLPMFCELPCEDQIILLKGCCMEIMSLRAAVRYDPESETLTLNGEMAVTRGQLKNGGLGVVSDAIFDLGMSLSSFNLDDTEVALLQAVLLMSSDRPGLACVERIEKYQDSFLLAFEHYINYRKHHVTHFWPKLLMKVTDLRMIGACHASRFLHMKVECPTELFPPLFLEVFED
Sequence of chicken Estrogen Receptor (ESR1), ESR1 (gene 396099) (P06212 whole entry, looked up, the tested form may be a part): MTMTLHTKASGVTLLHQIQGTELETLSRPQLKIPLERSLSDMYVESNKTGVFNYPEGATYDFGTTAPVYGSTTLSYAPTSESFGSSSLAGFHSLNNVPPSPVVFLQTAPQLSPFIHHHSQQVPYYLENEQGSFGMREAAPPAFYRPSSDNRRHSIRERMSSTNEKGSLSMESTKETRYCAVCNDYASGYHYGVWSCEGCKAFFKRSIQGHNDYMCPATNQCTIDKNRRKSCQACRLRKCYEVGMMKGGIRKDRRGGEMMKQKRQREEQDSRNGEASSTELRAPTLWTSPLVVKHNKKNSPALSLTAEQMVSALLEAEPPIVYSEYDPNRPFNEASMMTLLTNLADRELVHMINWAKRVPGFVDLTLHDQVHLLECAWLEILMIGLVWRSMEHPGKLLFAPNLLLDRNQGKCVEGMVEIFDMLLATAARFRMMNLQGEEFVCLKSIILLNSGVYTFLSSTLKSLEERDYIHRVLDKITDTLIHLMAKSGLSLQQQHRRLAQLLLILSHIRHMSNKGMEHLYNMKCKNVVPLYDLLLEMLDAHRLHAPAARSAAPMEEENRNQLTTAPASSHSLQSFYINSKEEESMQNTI
Sequence of human Thyroid hormone Receptor alpha (TRa), THRA (gene 7067) (P10827 whole entry, looked up, the tested form may be a part): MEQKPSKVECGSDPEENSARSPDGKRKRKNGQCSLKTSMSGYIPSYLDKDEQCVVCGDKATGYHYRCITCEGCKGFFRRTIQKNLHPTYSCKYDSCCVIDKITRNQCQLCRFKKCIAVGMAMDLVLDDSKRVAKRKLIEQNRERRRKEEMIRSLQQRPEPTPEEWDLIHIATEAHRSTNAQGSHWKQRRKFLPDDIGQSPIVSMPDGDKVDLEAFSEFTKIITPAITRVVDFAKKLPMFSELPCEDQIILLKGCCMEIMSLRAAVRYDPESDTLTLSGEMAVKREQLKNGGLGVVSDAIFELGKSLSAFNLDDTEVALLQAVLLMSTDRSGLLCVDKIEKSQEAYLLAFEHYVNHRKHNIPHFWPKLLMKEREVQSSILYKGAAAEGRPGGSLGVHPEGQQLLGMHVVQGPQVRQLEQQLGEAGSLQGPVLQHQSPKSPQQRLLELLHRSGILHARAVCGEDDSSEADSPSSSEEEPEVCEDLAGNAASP

Turning to `CCOC(=O)C1OC1c1ccccc1` (stereo unspecified), the molecule was called inactive in [1].

Take `CCN(CCC#N)c1ccc(N=Nc2ccc([N+](=O)[O-])cc2)cc1`: in [1], the call was inactive.

As for `O=C1NC2NC(=O)NC2N1` (stereo unspecified), the molecule was called inactive in [1].

The AC50 is the concentration giving half of the maximal activity seen. As to `CC/C=C\CC/C=C/CO`, in [1], the concentration at half-maximal activity (AC50) is 50 µM (active).

In the case of `O=C(O)CCCCCCCCCCCC(=O)O`, in experiment [1], the half-maximal activity concentration (AC50) is 50 µM (active).

For the molecule `C=C(C)C(=O)OCC(CC)(COC(=O)C(=C)C)COC(=O)C(=C)C`, in experiment [1], the molecule was called inactive.

For the molecule `CC(C)CCOC(=O)c1ccccc1`, the molecule was called inactive in [1].

Take `O=C(c1ccccc1)C(O)c1ccccc1` (stereo unspecified): the molecule was called inactive in experiment [1].

Turning to `C=C(C)CNCC`, the half-maximal activity concentration (AC50) in experiment [1] is 25.7 µM (active).

For the molecule `CCCC(=O)OC(C)(C)Cc1ccccc1`, the call in experiment [1] was inactive.

With `CCOc1ccc(NC(=O)CC(C)=O)cc1`, in [1], the molecule was classed as inactive.

For the molecule `Oc1c(Cl)cc(Cl)c(Cl)c1Cc1c(O)c(Cl)cc(Cl)c1Cl`, the AC50 in experiment [1] was 5.27 µM (active).

Turning to `CC=Cc1ccc(OCC)c(O)c1`, the molecule was classed as inactive in [1].

With `CC1(C)COCN1`, the AC50 in [1] is 32.1 µM (active).

Regarding `O=[N+]([O-])c1ccc(O)cc1C(F)(F)F`, the AC50 in [1] was 86.6 µM (active).

For the molecule `CCc1ncc(C)[nH]1`, the call in experiment [1] was inactive.

Regarding `NCc1ccco1`, the result in experiment [1] was inactive.

Turning to `Cc1ncc[nH]1`, the molecule was called inactive in experiment [1].

For the molecule `CC=CC=CCOC(=O)C(C)C`, the AC50 in experiment [1] was 76.8 µM (active).

Take `CCCOCCO`: in [1], the result was inactive.

For `CCCCN(CCCC)C(=O)N(CCCC)CCCC`, the concentration at half-maximal activity (AC50) in experiment [1] was 80.4 µM (active).

On to `CCCCC(CC)COC(=O)c1ccc(O)cc1` (stereo unspecified), for which the half-maximal activity concentration (AC50) in experiment [2] is 1.41 µM (active); in experiment [3], 2.3 µM (active); in experiment [4] it was 3.59 µM (active); in [1], 22.4 µM (active); in experiment [14], 63.8 µM (active); in experiment [15], 25.3 µM (active). The call in [5], in experiment [6], in experiment [7], in [8], in experiment [9] and in experiment [10] was inactive. Further, the outcome in [11], in experiment [12] and in experiment [13] was inactive.
